# This excerpt belongs to a sample that is enriched for the strongest signals.
# Key:
# Assay in all cases: glycan array binding signal (z-score within array); higher = stronger binding
# Details in all cases: glycan notation: IUPAC condensed, linker removed
# [1] = test system: Fuc(a1-2)[GalNAc(a1-3)]Gal(b1-4)GlcNAc
# Summary of the method: (§1)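 The Consortium for Functional Glycomics database supplied 3228 glycan arrays, of which those lacking an available protein sequence were dropped. The binding signal, a within-array Z-score, was averaged across arrays of the same protein sequence and across linkers. Negative scores can be read as non-binding.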
# [2] = test system: Fuc(a1-2)[GalNAc(a1-3)]Gal(b1-4)[Fuc(a1-3)]GlcNAc(b1-3)GalNAc
# Summary of the method: as §1
# [3] = test system: Fuc(a1-2)[GalNAc(a1-4)]Gal(b1-4)GlcNAc
# Summary of the method: as §1
# [4] = test system: Fuc(a1-3)[Gal3S(b1-4)]GlcNAc6S
# Summary of the method: as §1
# [5] = test system: Fuc(a1-3)[Gal(b1-4)]GlcNAc(b1-3)Gal(b1-4)[Fuc(a1-3)]GlcNAc(b1-3)Gal(b1-4)[Fuc(a1-3)]GlcNAc
# Summary of the method: as §1
# [6] = test system: Fuc(a1-3)[Gal(b1-4)]GlcNAc(b1-3)GalNAc
# Summary of the method: as §1
# [7] = test system: Fuc(a1-3)[GalNAc(b1-4)]GlcNAc
# Summary of the method: as §1
# [8] = test system: Fuc(a1-2)[GalNAc(a1-3)]Gal(b1-4)GlcNAc(b1-3)GalNAc
# Summary of the method: as §1
# [9] = test system: Fuc(a1-2)[GalNAc(a1-3)]Gal(b1-4)GlcNAc(b1-6)GalNAc
# Summary of the method: as §1
# [10] = test system: Fuc(a1-3)[Gal(b1-4)]GlcNAc(b1-2)Man(a1-3)[Fuc(a1-3)[Gal(b1-4)]GlcNAc(b1-2)Man(a1-6)]Man(b1-4)GlcNAc(b1-4)GlcNAc
# Summary of the method: as §1
# [11] = test system: Fuc(a1-3)[Gal(b1-4)]GlcNAc(b1-2)Man
# Summary of the method: as §1
# [12] = test system: Fuc(a1-3)[Gal3S(b1-4)]GlcNAc
# Summary of the method: as §1
# [13] = test system: Fuc(a1-3)[Gal(b1-4)]Glc6S
# Summary of the method: as §1
# [14] = test system: Fuc(a1-2)[GalNAc(a1-3)]Gal
# Summary of the method: as §1
# [15] = test system: Fuc(a1-3)[Gal(b1-4)]GlcNAc(b1-3)Gal(b1-3)[Fuc(a1-4)]GlcNAc
# Summary of the method: as §1
# [16] = test system: Fuc(a1-3)[Neu5Ac(a2-3)]Gal(b1-4)GlcNAc(b1-3)GalNAc
# Summary of the method: as §1
# Fuc(a1-3)GlcNAc = test system: Fuc(a1-3)GlcNAc
# Summary of the method: as §1
# [17] = test system: Fuc(a1-2)[GalNAc(b1-3)]Gal
# Summary of the method: as §1
# [18] = test system: Fuc(a1-3)[Gal(b1-4)]GlcNAc(b1-6)[Gal(b1-3)GlcNAc(b1-3)]Gal(b1-4)Glc
# Summary of the method: as §1
# [19] = test system: Fuc(a1-2)[GalNAc(a1-3)]Gal(b1-4)GlcNAc(b1-3)Gal(b1-4)GlcNAc
# Summary of the method: as §1
substance,measurement,setting,value
AgI/II Vhelical-GFP (Streptococcus mutans),glycan array binding signal (z-score),[1],-0.146
same,glycan array binding signal (z-score),[2],2.49
same,glycan array binding signal (z-score),[3],2.31
same,glycan array binding signal (z-score),[4],-0.111
Actinohivin (Actinomycete K97),glycan array binding signal (z-score),[5],-0.173
same,glycan array binding signal (z-score),[6],-0.169
same,glycan array binding signal (z-score),[7],-0.17
LcI (Legionella pneumophila),glycan array binding signal (z-score),[8],0.164
same,glycan array binding signal (z-score),[9],2.06
same,glycan array binding signal (z-score),[10],0.959
"Wza (Escherichia coli), P0A930",glycan array binding signal (z-score),[11],0.907
same,glycan array binding signal (z-score),[12],-1.1
same,glycan array binding signal (z-score),[7],-1.12
AgI/IIC123-GFP (Streptococcus mutans),glycan array binding signal (z-score),[9],2.18
same,glycan array binding signal (z-score),[2],4.84
same,glycan array binding signal (z-score),[13],-0.357
same,glycan array binding signal (z-score),[4],-0.143
"GspB (Streptococcus gordonii), Q939N5",glycan array binding signal (z-score),[14],-0.616
"SpGH101 (Streptococcus pneumoniae), Q8DR60",glycan array binding signal (z-score),[3],-0.12
same,glycan array binding signal (z-score),[10],-0.202
same,glycan array binding signal (z-score),[15],-0.148
same,glycan array binding signal (z-score),[12],-0.161
same,glycan array binding signal (z-score),[16],0.764
"BambL (Burhholderia ambifaria), Q0B4G1",glycan array binding signal (z-score),Fuc(a1-3)GlcNAc,7.79
same,glycan array binding signal (z-score),[13],-0.021
same,glycan array binding signal (z-score),[15],1.03
"SiiE (Salmonella typhimurium), A0A0H3NVH0",glycan array binding signal (z-score),[17],1
same,glycan array binding signal (z-score),[13],1.25
same,glycan array binding signal (z-score),[18],1.13
Epa22,glycan array binding signal (z-score),[19],0.068
